Test systems include DU-145 prostate; K-562 leukemia; MALME-3M melanoma; MDA-MB-231 breast; RXF 393 renal; SF-268 CNS; SF-295 CNS; SF-539 CNS; UACC-257 melanoma; M14 melanoma; HCT-15 colon; HT29 colon; SNB-75 CNS; SNB-19 CNS; U251 CNS; PC-3 prostate; SK-MEL-5 melanoma; UACC-62 melanoma; LOX IMVI melanoma; SK-MEL-28 melanoma.
Common to all, as to test: NCI-60 one-dose screen, 48 h (100 = growth as untreated, 0 = no growth, -100 = all killed)
What all share (settings): 10 µM unless noted

Results on seven compounds are retold here after PubChem BioAssay (NCI).

The panel holds about 83,000 compounds, 20% with a hit somewhere; the sample as a whole holds those more often.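 96-well plates, one dose, 48 hours. Percent growth reported; active if below 10.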 A number with no mark means an inactive call. Active and inactive are the calls of the source.

Turning to `CCC(N)(C(=O)O)c1ccc(F)cc1` (stereo not given), the growth in the test on DU-145 prostate is 108%; with K-562 leukemia, 91.9%; in the test on MALME-3M melanoma, 112%; in the test with MDA-MB-231 breast, 110%; in the test on RXF 393 renal, 123%; in the test with SF-268 CNS it was 102%. Further, the growth in the test on SF-295 CNS was 108%; with SF-539 CNS, 109%; in the test with UACC-257 melanoma, 86.2%; with M14 melanoma, 103%; in the test with HCT-15 colon, 104%; in the test on HT29 colon, 94.9%. Also, the growth with SNB-75 CNS was 113%; in the test on SNB-19 CNS it was 107%; with U251 CNS, 90.7%; with PC-3 prostate it was 81.4%; with SK-MEL-5 melanoma it was 99.9%; in the test on UACC-62 melanoma it was 112%. Further, the growth with LOX IMVI melanoma was 96%; with SK-MEL-28 melanoma, 112%.
With `Cn1c(I)c(C#C[Si](C)(C)C)c(=O)[nH]c1=O`, the growth with DU-145 prostate is 64.3%; in the test on K-562 leukemia, -71.3% (active); with MALME-3M melanoma it was -65.9% (active); in the test on MDA-MB-231 breast, 9.45% (active); with RXF 393 renal, -86.3% (active); in the test with SF-268 CNS, -8.38% (active). The growth in the test on SF-295 CNS is 96.2%; in the test with SF-539 CNS it was 96.7%; in the test with UACC-257 melanoma, -36.5% (active); in the test with M14 melanoma, -50.1% (active); with HCT-15 colon, -37.6% (active); in the test with HT29 colon, -60% (active). Besides, the growth in the test with SNB-75 CNS is 75.2%; with SNB-19 CNS, 100%; in the test on U251 CNS it was 51.5%; with PC-3 prostate, 4.88% (active); in the test with SK-MEL-5 melanoma, 98.3%; in the test with UACC-62 melanoma, 11.8%. Besides, the growth is -69.9% (active) in the test on LOX IMVI melanoma and -82% (active) in the test with SK-MEL-28 melanoma.
In the case of `COC(=O)c1oc2c(C(C)=O)c(OCCN3CCCCC3)ccc2c1C`, the growth was 117% in the test with DU-145 prostate; 89.4% in the test with K-562 leukemia; 40.9% with MALME-3M melanoma; 87.2% in the test on MDA-MB-231 breast; 124% with RXF 393 renal; 95.4% in the test with SF-268 CNS. Further, the growth is 99.4% in the test on SF-295 CNS; 116% with SF-539 CNS; 112% with UACC-257 melanoma; 111% with M14 melanoma; 110% in the test with HCT-15 colon; 133% in the test on HT29 colon. Moreover, the growth in the test with SNB-75 CNS is 226%; in the test on SNB-19 CNS, 125%; with U251 CNS, 105%; in the test on PC-3 prostate, 93.9%; in the test on SK-MEL-5 melanoma it was 102%; in the test with UACC-62 melanoma, 122%. For the same compound, the growth was 96.5% in the test on LOX IMVI melanoma and 133% in the test on SK-MEL-28 melanoma.
As to `C=C1C(=O)O[C@H]2[C@H]1CC/C(COC(=O)CCCC(=O)OC/C1=C/CC[C@@]3(C)O[C@H]3[C@H]3OC(=O)C(=C)[C@@H]3CC1)=C\CC[C@@]1(C)O[C@@H]21`, the growth with DU-145 prostate is 20.8%; in the test with K-562 leukemia, 7.38% (active); in the test with MALME-3M melanoma it was -8.44% (active); in the test with MDA-MB-231 breast, 2.73% (active); with RXF 393 renal, -74.2% (active); with SF-268 CNS it was 44.2%. Further, the growth in the test on SF-295 CNS was 78.3%; with SF-539 CNS it was 0.465% (active); in the test with UACC-257 melanoma it was -39.9% (active); in the test with M14 melanoma it was -33.1% (active); in the test on HCT-15 colon it was 4.33% (active); in the test with HT29 colon, -40% (active). In addition, the growth in the test with SNB-75 CNS is 93.3%; in the test on SNB-19 CNS, 67.6%; in the test on U251 CNS, 48%; in the test with PC-3 prostate, 55.2%; with SK-MEL-5 melanoma it was 33.4%; with UACC-62 melanoma, -18.7% (active). Also, the growth in the test on LOX IMVI melanoma was -70.3% (active); with SK-MEL-28 melanoma, 8.77% (active).
Consider `OC(COc1ccccc1Cl)CN1CCN(c2ccc(Cl)cc2)CC1` (stereo not given), for which the growth was 110% in the test with DU-145 prostate; 115% in the test on K-562 leukemia; 110% with MALME-3M melanoma; 103% with MDA-MB-231 breast; 94.3% in the test with RXF 393 renal; 104% in the test with SF-268 CNS. Further, the growth was 97.9% in the test on SF-295 CNS; 90.6% in the test on SF-539 CNS; 109% in the test on UACC-257 melanoma; 105% in the test with M14 melanoma; 90.5% in the test on HCT-15 colon; 113% in the test on HT29 colon. For the same compound, the growth was 83.3% with SNB-75 CNS; 111% in the test on SNB-19 CNS; 99.5% in the test with U251 CNS; 85.1% in the test on PC-3 prostate; 104% in the test with SK-MEL-5 melanoma; 95.9% in the test with UACC-62 melanoma. Besides, the results for the growth in the test with LOX IMVI melanoma and with SK-MEL-28 melanoma were 104% and 103%, respectively.
In the case of `CN(C)CCS(=O)(=O)Nc1cc(-c2ccc3ncnc(Nc4ccc(F)c(Cl)c4)c3c2)cnc1Cl`, the growth was -3.31% (active) with DU-145 prostate; 9.31% (active) in the test with K-562 leukemia; -23.2% (active) in the test on MALME-3M melanoma; -26.8% (active) in the test with MDA-MB-231 breast; -47.2% (active) in the test with RXF 393 renal; -20.9% (active) in the test with SF-268 CNS. The growth with SF-295 CNS is 10.1%; with SF-539 CNS, -22.2% (active); in the test with UACC-257 melanoma, -0.224% (active); with M14 melanoma, 4.73% (active); in the test with HCT-15 colon, -2.7% (active); with HT29 colon, 2.45% (active). In addition, the growth with SNB-75 CNS is 9.33% (active); in the test with SNB-19 CNS, 41.6%; with U251 CNS it was -40.6% (active); in the test with PC-3 prostate it was 6.17% (active); with SK-MEL-5 melanoma, -71.9% (active); in the test on UACC-62 melanoma it was -2.94% (active). The growth with LOX IMVI melanoma is -58.5% (active); in the test on SK-MEL-28 melanoma, -31.6% (active).
Regarding `O=C(CSc1nnc(-c2ccc(Cl)cc2)o1)Nc1ccc(C(=O)/C=C/c2ccccc2)cc1`, the growth in the test with DU-145 prostate is 101%; in the test with K-562 leukemia, 99.3%; with MALME-3M melanoma, 106%; with MDA-MB-231 breast, 99.1%; in the test on RXF 393 renal it was 112%; in the test on SF-268 CNS, 103%. For the same compound, the growth is 105% with SF-295 CNS; 106% with SF-539 CNS; 101% in the test with UACC-257 melanoma; 96% in the test with M14 melanoma; 96.7% with HCT-15 colon; 98% in the test with HT29 colon. For the same compound, the growth in the test on SNB-75 CNS was 90.4%; with SNB-19 CNS, 86.9%; with U251 CNS, 99.3%; in the test on PC-3 prostate, 99.4%; in the test with SK-MEL-5 melanoma, 98%; in the test on UACC-62 melanoma, 85.6%. Also, the growth is 85.3% in the test with LOX IMVI melanoma and 105% in the test with SK-MEL-28 melanoma.
